In the library only some 3.1% were active in any assay of this set; here they are far more common.
PP1 inh: PP1-alpha phosphatase inhibitors, primary screen, counter-screen for PP5 inhibitor project, biochemical, fluorescence, OMFP substrate, single point; Serine/threonine-protein phosphatase PP1-alpha catalytic subunit (Homo sapiens), P62136; inhibition, % at 6.7 µM; 320,000 compounds, 0.9% hits; purified PP1alpha;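 active = inhibition above the mean inhibition of all tested compounds plus 3 SD, computed separately for each screening campaign, cut at about 15% in these data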
Target sequence (P62136 whole entry, looked up): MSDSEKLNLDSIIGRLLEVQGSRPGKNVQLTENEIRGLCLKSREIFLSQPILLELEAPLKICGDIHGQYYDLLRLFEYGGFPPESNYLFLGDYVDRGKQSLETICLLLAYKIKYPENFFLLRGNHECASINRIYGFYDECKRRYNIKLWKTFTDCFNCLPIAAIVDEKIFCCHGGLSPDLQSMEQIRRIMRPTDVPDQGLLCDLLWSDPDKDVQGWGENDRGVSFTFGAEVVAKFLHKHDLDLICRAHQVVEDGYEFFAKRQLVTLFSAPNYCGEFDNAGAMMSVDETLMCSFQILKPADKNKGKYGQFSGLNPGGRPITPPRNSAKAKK
CSC inhib: cancer stem cell viability inhibitors, primary screen, luminescence. AID 2717, 2010. inhibition, % at 7.5 µM. cancer stem cell-like cells viability. 300,000 compounds, 1.1% hits; in the data active = inhibition above about 75%; inconclusive = no clear call, values can overlap the other calls; tested in HMLE shEcad cells
SKKanGAS inh: S. pyogenes SKKanGAS growth inhibitors in kanamycin, primary screen, streptokinase expression inhibitor project, SKKanGAS strain, BacTiter-Glo luminescence. inhibition, % at 7.5 µM. 6 h. 300,000 compounds, 1.3% hits. AID 1662, 2009;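 active = mean replicate score, as percent of positive control median, at least 50; inconclusive = mean below 50 but one replicate at or above 50; inactive = mean and every replicate below 50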;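 also: strain carries kanamycin resistance gene driven by streptokinase promoter and grows in 40 µg/ml kanamycin; loss of luminescence reflects streptokinase promoter inhibition or plain growth inhibition; 0% = median of DMSO wells and 100% = positive control at its reference dose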
PP5 inh: PP5 phosphatase inhibitors, primary screen, biochemical, fluorescence; inhibition, % at 6.7 µM; AID 1987, 2009; 320,000 compounds, 0.18% hits; purified PP5c, OMFP substrate fluorescence;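 active = inhibition above the campaign's mean inhibition across all tested compounds plus 3 SD, cut at about 9.5% in these data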;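 also: 0% = DMSO only and 100% = 100 µM cantharidin control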
Beta cell apopt: inhibitors of cytokine-induced beta cell apoptosis, primary screen, luminescence. protection from apoptosis, % (no concentration beside the values). INS-1E cytokine-induced death, ATP luminescence, 48 h; percent of positive-control rescue, neutral wells zero. 300,000 compounds, 0.8% hits;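 active = Every replicate reaches about 75%, or at least half do and their mean reaches it too, limit read from the data; inconclusive = At least half of replicates reach the limit but their mean does not; inactive = Under half of replicates reach the limit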;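 also: 0% = cytokine-treated negative control wells and 100% = positive control rescue; higher means more ATP so stronger rescue from cytokine killing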
PP1 inh confirm: PP1 phosphatase inhibitors, confirmation, biochemical, fluorescence, OMFP substrate, triplicate. shares compounds with PP1 inh. purified PP1alpha. inhibition, % at 6.7 µM. 1,900 compounds, 52% hits. AID 2358, 2010;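 active = mean PP1 inhibition above a set limit taken from the earlier primary screen, cut at about 15% in these data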
PP5 inh counter: PP5 phosphatase inhibition by PP1 hits, confirmation, counter-screen for PP1 inhibitor project, biochemical, fluorescence, triplicate; 1,900 compounds, 4% hits; shares compounds with PP1 inh; inhibition, % at 6.7 µM; purified PP5c, OMFP fluorescence;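 active = mean PP5 inhibition over triplicate wells above about 9.5% taken from the earlier PP1 screen, limit read from the data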
Active calls of the source: *; ? = inconclusive; / = no result given.

SMILES	PP1 inh	CSC inhib	SKKanGAS inh	PP5 inh	Beta cell apopt	PP1 inh confirm	PP5 inh counter
Cc1cc(C)nc(-n2nc(C)c3c(=O)[nH]c(C(F)(F)F)nc32)n1	19*	15	-7	2	1	-6	-6
CCn1c(=O)c(C(=O)NNC(=O)c2ccccc2Br)c(O)c2ccccc21	22*	/	90*	-1	1	12	-4
CCc1cccc(C)c1NC(=O)CSc1nc(-c2ccccc2F)nc2nc[nH]c12	24*	1	3	-1	-8	16*	-4
CC(=O)c1cn(CC(=O)NCc2ccco2)c2ccccc12	-1	7	-5	2	-2	/	/
NC1=NC(=O)/C(=C/c2cccc(-c3ccc(S(N)(=O)=O)cc3)c2)S1	7	4	3	0	-8	/	/
CCCSc1nnc(N2C(=O)C(O)=C(C(=O)c3ccco3)C2c2ccccc2F)s1 (stereo not given)	22*	-6	11	3	-2	14	-3
Cn1nc(C(F)(F)F)c(-c2ccccc2)c1NC(=O)c1nccnc1C(=O)O	25*	4	4	1	1	0	-3
Cc1cc(C)c2nc(N3C(=O)C(O)=C(C(=O)c4ccco4)C3c3ccc(O)cc3)sc2c1 (stereo not given)	34*	29	/	3	-8	30*	2
CSc1ccc(CCNC(=O)Cn2ncc3c([nH]c4ccccc43)c2=O)cc1	-4	12	-11	-8	-4	/	/
Cc1ccc(C)c(CSc2ccc3nnc(-c4ccccn4)n3n2)c1	22*	-8	9	0	6	13	-4
CC(/C=C/c1ccccc1)=N\NC(=O)c1cc(C)[nH]n1	-5	2	-2	0	6	/	/
COc1cc(/C=N/NC(=O)COc2c(C)cc([N+](=O)[O-])cc2C)ccc1OC(=O)c1ccccc1Br	21*	5	21	2	4	17*	0
C/C(=N\NC(=O)c1ccc2c(c1)OCO2)c1ccc(NC(=O)CCCC(=O)O)cc1	/	-13	-3	/	-4	/	/
CCOC(=O)C1Nc2ccc(C)cc2C2C=CCC12 (stereo not given)	5	4	15	2	-4	/	/
Clc1ccc(Cc2nc(-c3cccnc3)no2)cc1	-3	-3	2	0	-6	/	/
CCN(CC)S(=O)(=O)c1ccc(C)c(NC(=O)COC(=O)CN2C(=O)NC(C)(C)C2=O)c1	-5	3	-11	-1	-2	/	/
COc1ccc(OC)c(S(=O)(=O)Nc2cc(C)on2)c1	-1	10	4	-1	-5	/	/
COc1ccc(C(=O)/C(C#N)=N/Nc2ccccc2[N+](=O)[O-])cc1	-1	-3	3	2	27	/	/
CC1=CC(=O)c2c(O)ccc(O)c2C1=O	28*	1	/	3	2	2	28*
Cc1ccc(OCC(O)Cn2c(N3CCCCC3)nc3c2c(=O)[nH]c(=O)n3C)cc1C (stereo not given)	-2	-10	-3	4	1	/	/
Cc1cc(S(N)(=O)=O)c(N)c(S(N)(=O)=O)c1	0	6	1	-7	-2	/	/
O=C(N/N=C/c1cc([N+](=O)[O-])ccc1O)c1cccc(N2CCCC2=O)c1	25*	-8	55*	3	1	21*	-5
NC(=O)CC(NC(=O)c1ccc(Br)cc1)c1ccc(N2CCC(Cc3ccccc3)CC2)c([N+](=O)[O-])c1 (stereo not given)	20*	-4	37	-1	-66	11	-2
COc1ccc(NC(=O)c2cc(-c3ccco3)nc3ccccc23)cc1S(=O)(=O)N1CCOCC1	45*	-3	-4	2	2	9	-4
O=C(O)c1cc(-c2ccc(N3CCOCC3)cc2)nn1-c1ccccc1Cl	34*	-5	7	-2	-1	38*	0
COc1ccc(NC(=O)NNC(=O)c2ccc(-c3ccccc3)cc2)cc1	28*	-5	-1	-2	-3	22*	-6
Cc1cc(C)nc(SCC(=O)c2ccc(F)cc2)n1	0	-11	-4	2	-9	/	/
COc1cc(C(=O)Nc2c(C)cc(C)cc2C)c(Br)c(OC)c1OC	-3	0	-2	2	-1	/	/
N#Cc1ccc(-c2ccc3c(c2)OCO3)nc1SCC(=O)OCc1ccccc1	18*	4	5	3	2	10	1
CCS(=O)(=O)Nc1ccc(-c2nnc(SCC(=O)OC)o2)cc1	-2	-8	0	0	2	/	/

Source: PubChem (several laboratories)
